Assay results published in PubChem BioAssay.
A number with no mark means an inactive call. The rule behind the calls is not given here. Numbered stars: 1 amine (or outer) side, 2 acyl side, 3 side chain; on linkers, the order of the positions; unused ones are H or OH. Bridge positions count the residues as written; N and C are the ends. Square brackets hold non-standard residues; d marks the D form. Peptide text beside a SMILES is read from it. * marks the point of attachment. ξ: configuration not given here. ΔAla(Z-3-ureido) = NC(=O)N/C=C(\N)C(=O)O; X2 = NC1=NC(O)CC(C(N[*:1])C(=O)[*:2])N1; ξβ3hOrn = NCCCC(N)CC(=O)*; Dap = NC[CH](N)C(=O)O

Test: compounds altering viability of human ES cells (AID 493140);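 note: cells exposed to compounds for four days before counting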
Conditions: human embryonic stem cell survival screen; active compounds read high

Row | Compound | survival
1 | C=CCN1/C(=C\CO)[C@@H]2C[C@@H]3[C@H]1CC[C@@]31c3ccccc3N3/C=C4\C5N(/C=C/2C31)c1ccccc1[C@@]51CC[C@@H]2[C@H]1C[C@H]4/C(=C/CO)N2CC=C (stereo not given in full) | 26.5
2 | CCCCC/C=C\C[C@@H]1O[C@H]1C(O)/C=C\C/C=C\CCCC(=O)O (stereo not given in full) | 86.8
3 | C[C@@H](O)CCC[C@H](O)/C=C/[C@H]1[C@H](O)CC(=O)[C@@H]1C/C=C\CCCC(=O)O | 111
4 | O=C(O)c1cc(NCc2cc(O)ccc2O)ccc1O | 90.2
5 | NCCCC(N)CC(=O)NC1CNC(=O)C(C2CC(O)N=C(N)N2)NC(=O)/C(=C/NC(N)=O)NC(=O)C(CO)NC(=O)C(CO)NC1=O (stereo not drawn) (ξβ3hOrn-[Dap]SS[ΔAla(Z-3-ureido)][X2]; lactam 1-C; configuration not given here) | 10.8
6 | CCCCC[C@H](O)/C=C/C=C/C=C/[C@H](O)C/C=C\CCCC(=O)O | 107
7 | CC/C=C\C/C=C\C/C=C\C/C=C\C=C\C(O)CCCC(=O)O (stereo not given) | 128
8 | CCCCC[C@H](O)/C=C/C=C\C=C\[C@@H](O)C/C=C\CCCC(=O)O | 135
9 | Cn1cnc2nc(NCCO)nc(NCc3ccccc3)c21 | 111
10 | COc1ccc2nccc(C(=O)O)c2c1 | 19.9
11 | CCCCCC(O)/C=C/C=C\CCCCCCCC(=O)O (stereo not given) | 49.5
12 | O=C(O)CCC[C@H](O)\C=C/C=C/C=C/[C@H](O)C/C=C\CCCCCO | 75.2
13 | CCCCC[C@H](O)/C=C/C=C\CCCCCCCCCC(=O)O | 73.3
14 | CCCCC/C=C\C/C=C\C=C\[C@@H](O)C/C=C\CCCC(=O)O | 129
15 | CCCCCC[C@@H](O)C/C=C\CCCCCCCC(=O)O | 85.1
16 | C=C(C)[C@@H]1CC[C@]2(CO)CC[C@]3(C)[C@H](CC[C@@H]4[C@@]5(C)CCC(O)C(C)(C)[C@@H]5CC[C@]43C)[C@@H]12 (stereo not given in full) | 7.33
17 | C[C@@H](O)CCC[C@H](O)/C=C/[C@@H]1[C@@H](C/C=C\CCCC(=O)O)[C@@H](O)C[C@H]1O | 102
18 | CC(=O)CC(=O)[C@@]1(O)CC[C@H]2[C@@H]3C=C(C)C4=CC(=O)CC[C@@H]4[C@H]3CC[C@@]21C | 10.6

Row | Compound | survival
19 | CCCCC/C=C\C[C@@H]1O[C@H]1/C=C/C(O)C/C=C\CCCC(=O)O (stereo not given in full) | 93.9
20 | CCCCC/C=C\C\C=C/C=C/C=C/[C@@H](SCC(N)C(=O)O)[C@@H](O)CCCC(=O)O (stereo not given in full) | 107
21 | CCCCC[C@H](O)/C=C/C=C/C=C/[C@@H](O)C/C=C\CCCC(=O)O | 92.6
22 | CCCCC/C=C\C=C\C(O)CCCCCCCC(=O)O (stereo not given) | 83.9
23 | O=P(O)(O)C(O)c1ccc2ccccc2c1 (stereo not given) | 93.4
24 | O=c1[nH]c(=O)n([C@H]2C[C@@H](O)[C@@H](CO)O2)cc1C(F)(F)F | 0.583
25 | CCCCC[C@H](O)/C=C/C=C\C/C=C\CCCCC(=O)O | 67.2
26 | CCCCC[C@H](O)/C=C/C=C\C/C=C\CCCCCCC(=O)O | 102
27 | Nc1ncn(C2O[C@H](CO)[C@H](O)[C@@H]2O)c(=O)n1 (stereo not given in full) | 0.083
28 | CCCCC[C@H](O)/C=C/[C@H]1OC(=O)C[C@H](O)[C@@H]1C/C=C\CCCC(=O)O | 110
29 | CCCCC/C=C\C[C@@H](O)/C=C/C=C\CCC(=O)O | 67.7
30 | COC1C(O)CC(=O)OC(C)CC=CC=CC(OC2CCC(N(C)C)C(C)O2)C(C)CC(CC=O)C1OC1OC(C)C(OC2CC(C)(O)C(O)C(C)O2)C(N(C)C)C1O (stereo not given) | 3.42
31 | CCCCC/C=C\C[C@@H](O)/C=C/C=C/C=C/[C@@H](O)CCCC(=O)O | 77.1
32 | CC(C)C[C@H](NC(=O)[C@H](CCC(=O)O)NC(=O)CNC(=O)c1ccc(/C=C/C(=O)O)cc1)C(N)=O | 88.2
33 | CCCCC/C=C\C/C=C\C/C=C\CCCCCCC(=O)O[C@H](COCCCCCCCCCCCCCCCC)COP(=O)([O-])OCC[N+](C)(C)C | 71.5
34 | CCCCC[C@H](O)/C=C/[C@H]1OC(O)C[C@H](O)[C@@H]1C/C=C\CC(=O)O (stereo not given in full) | 117
35 | CC(C)NCC1CCc2cc(CO)c([N+](=O)[O-])cc2N1 (stereo not given) | 28.3
